Inconclusive results are not listed. The source made the active and inactive calls. Unless noted, calls come from the whole dose curve; as a rule, active = well fitted curve in the direction sought with a large enough effect in the repeat runs; inconclusive = weak or mixed curves; inactive = no such curve, though single readings can be large; an effect the other way counts as inactive or inconclusive.
How the values were obtained:
[1] = target: Progesterone receptor (Homo sapiens) (UniProt P06401); test: qHTS assay to identify small molecule agonists of the progesterone receptor (PR) signaling pathway (AID 1346784; calls by dose curve; note: nearly all actives have a fitted effect of over 30% in size); settings: PR-UAS-bla HEK293T, beta-lactamase FRET ratio, 16 h; series mostly up to 92.4 µM
In short: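 Fluorescence from LiveBLAzer B/G FRET substrate cleavage (2 hr, RT) reported PR activation in PR-UAS-bla HEK 293T cells treated 16 hr at 37C/5% CO2 with compounds; medium contained 2% charcoal-stripped FBS.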

[2] = qHTS assay to identify small molecule antagonists of the progesterone receptor (PR) signaling pathway - cell viability counter screen (AID 1346798); settings: PR-UAS-bla HEK293T viability, CellTiter-Glo luminescence, 16 h; series mostly up to 92.4 µM; note: nearly all actives have a fitted effect of over 50% in size; note: potency is the fitted concentration of half-maximal effect
In short: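 CellTiter-Glo luminescence; PR-UAS-bla HEK293T, 3,000 cells/well; compound + R5020, 16 hr, 37C/5% CO2; 30 min RT before read.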

[3] = qHTS assay to identify small molecule antagonists of the TGF-beta/Smad signaling pathway - cell viability counter screen (AID 1346824); settings: SBE-bla HEK293T viability, CellTiter-Glo luminescence; series mostly up to 76.8 µM; note: nearly all actives have a fitted effect of over 50% in size; note: potency is the fitted concentration of half-maximal effect
In short: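 SBE-bla HEK 293T cells were plated overnight at 37 C, then given compounds in DMSO plus TGF-beta1 (added as 0.25 ng/mL solution) for 5 hr. After the bla read, CellTiter-Glo was added to the same wells and luminescence read after 30 min at room temperature.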

[4] = qHTS assay to identify small molecule agonists of the TGF-beta/Smad signaling pathway - cell viability counter screen (AID 1346829); settings: SBE-bla HEK293T viability, CellTiter-Glo luminescence, 5 h; series mostly up to 76.8 µM; note: top concentration of the series differs between compounds; nearly all actives have a fitted effect of over 45% in size
In short: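 SBE-bla HEK 293T cells plated overnight, compound exposure 5 hr at 37 C. Viability read in the same wells by CellTiter-Glo luminescence after 30 min at room temperature, following the beta-lactamase read.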

[5] = qHTS assay to identify small molecule agonists of the TGF-beta/Smad signaling pathway (AID 1346859; active = well fitted activation curve with a large enough effect in the signal ratio in the repeat runs, not every such curve was filed as active; the % refers to the signal ratio); settings: SBE-bla HEK293T, TGF-beta/Smad beta-lactamase reporter, 5 h; series mostly up to 76.8 µM
In short: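 After overnight seeding, SBE-bla HEK 293T cells are dosed with compounds in DMSO and kept 5 hr at 37 C, 5% CO2. LiveBLAzer-type FRET substrate is then applied for 2 hr at room temperature.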

[6] = target: Thyrotropin-releasing hormone receptor (Homo sapiens) (UniProt P34981); test: qHTS assay to identify small molecule antagonists of the thyrotropin-releasing hormone receptor (TRHR) signaling pathway (AID 1346877; active = well fitted inhibition curve with a large enough effect in the repeat runs, not every such curve was filed as active); settings: TRHR-HEK293, TRH-induced calcium fluorescence, antagonist mode; series mostly up to 51.3 µM
In short: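 TRHR-expressing HEK293 cells loaded with calcium dye for 2 h at 37 C; compounds pre-incubated 5 min at room temperature before TRH challenge at 1 nM final. Intracellular calcium fluorescence read kinetically for 3 min; 15 concentrations in triplicate.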

[7] = target: Thyrotropin-releasing hormone receptor (Homo sapiens) (UniProt P34981); test: qHTS assay to identify small molecule agonists of the thyrotropin-releasing hormone receptor (TRHR) signaling pathway (AID 1346891; calls by dose curve; note: potency is the fitted concentration of half-maximal effect); settings: TRHR-HEK293 calcium fluorescence, agonist mode; series mostly up to 57.6 µM
In short: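 Compounds were tested as agonists at 15 concentrations, in triplicate, on TRHR-Hek293 cells; calcium-sensitive dye fluorescence was recorded for 3 min following addition.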

[8] = Human pregnane X receptor (PXR) small molecule agonists, qHTS cell viability counter screen (AID 1346977); settings: PXR-Luc HepG2 viability, CellTiter-Fluor, 24 h; series mostly up to 92.4 µM; note: nearly all actives have a fitted effect of over 50% in size; note: potency is the fitted concentration of half-maximal effect
In short: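 Viability counter screen: CellTiter-Fluor signal in PXR-Luc HepG2 cells, 24hr compound exposure, 37C, 5% CO2.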

[9] = qHTS assay to identify small molecule agonists of the progesterone receptor (PR) signaling pathway - cell viability counter screen (AID 1346799; calls by dose curve; note: nearly all actives have a fitted effect of over 45% in size; note: potency is the fitted concentration of half-maximal effect); settings: PR-UAS-bla HEK293T viability, CellTiter-Glo luminescence, 16 h; series mostly up to 92.4 µM
In short: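 In parallel with the beta-lactamase readout, cytotoxicity toward PR-UAS-bla HEK293T cells was measured by CellTiter-Glo luminescence following 16 hr compound incubation in 2% charcoal-stripped FBS medium.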

[10] = target: Progesterone receptor (Homo sapiens) (UniProt P06401); test: qHTS assay to identify small molecule antagonists of the progesterone receptor (PR) signaling pathway (AID 1346795; active = well fitted inhibition curve with a large enough effect in the signal ratio in the repeat runs, not every such curve was filed as active; the % refers to the signal ratio; note: potency is the fitted concentration of half-maximal effect); settings: PR-UAS-bla HEK293T, beta-lactamase FRET ratio, 16 h; series mostly up to 92.4 µM
In short: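 Fluorescence intensity measured 2 hr after adding beta-lactamase FRET substrate to PR-UAS-bla HEK293T cells that had been co-treated 16 hr with compound and 1 nM R5020 (final concentration) in 2% charcoal-stripped FBS.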
% is set by controls: 0 for no effect and ±100 for the full control effect.

Chain of Thyrotropin-releasing hormone receptor (Homo sapiens) (P34981 whole entry, looked up): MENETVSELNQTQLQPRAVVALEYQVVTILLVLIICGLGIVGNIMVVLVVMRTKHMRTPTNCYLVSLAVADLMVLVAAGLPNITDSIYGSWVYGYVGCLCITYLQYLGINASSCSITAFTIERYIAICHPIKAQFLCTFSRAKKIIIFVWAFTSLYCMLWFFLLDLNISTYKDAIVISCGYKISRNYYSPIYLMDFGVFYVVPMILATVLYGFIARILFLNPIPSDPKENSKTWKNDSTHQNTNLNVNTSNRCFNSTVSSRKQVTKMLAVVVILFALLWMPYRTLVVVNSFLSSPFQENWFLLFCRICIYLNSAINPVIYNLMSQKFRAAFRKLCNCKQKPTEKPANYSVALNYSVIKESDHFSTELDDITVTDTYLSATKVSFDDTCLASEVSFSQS
Chain of Progesterone receptor (Homo sapiens) (P06401 whole entry, looked up): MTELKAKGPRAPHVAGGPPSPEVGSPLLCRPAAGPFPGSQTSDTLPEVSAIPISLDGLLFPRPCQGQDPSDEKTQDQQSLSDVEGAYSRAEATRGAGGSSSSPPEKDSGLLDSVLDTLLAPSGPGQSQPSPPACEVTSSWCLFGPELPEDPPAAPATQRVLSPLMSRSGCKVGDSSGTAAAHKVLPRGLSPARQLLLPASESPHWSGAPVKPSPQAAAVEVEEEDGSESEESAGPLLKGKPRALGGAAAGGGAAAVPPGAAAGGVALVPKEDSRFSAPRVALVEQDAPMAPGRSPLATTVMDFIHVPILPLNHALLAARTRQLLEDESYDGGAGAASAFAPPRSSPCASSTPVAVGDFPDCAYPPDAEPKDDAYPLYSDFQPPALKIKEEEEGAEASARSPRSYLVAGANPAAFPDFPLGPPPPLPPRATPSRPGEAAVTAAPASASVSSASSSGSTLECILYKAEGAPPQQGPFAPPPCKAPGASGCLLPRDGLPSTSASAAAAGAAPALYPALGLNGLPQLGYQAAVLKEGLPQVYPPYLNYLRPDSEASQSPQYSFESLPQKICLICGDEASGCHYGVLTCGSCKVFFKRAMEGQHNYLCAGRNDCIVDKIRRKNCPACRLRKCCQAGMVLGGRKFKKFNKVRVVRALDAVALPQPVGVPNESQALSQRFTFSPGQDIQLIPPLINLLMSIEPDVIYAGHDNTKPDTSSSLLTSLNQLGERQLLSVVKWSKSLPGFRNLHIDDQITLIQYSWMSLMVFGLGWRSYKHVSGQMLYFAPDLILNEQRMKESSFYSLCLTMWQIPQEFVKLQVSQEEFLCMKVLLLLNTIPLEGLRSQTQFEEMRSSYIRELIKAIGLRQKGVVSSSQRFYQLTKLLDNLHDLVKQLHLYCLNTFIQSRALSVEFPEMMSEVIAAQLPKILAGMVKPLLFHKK

CC(C)(COC(=O)c1ccccc1)COC(=O)c1ccccc1
inactive: Potency [1] | Potency [2] | Potency [3] | outcome [4] | Potency [5] | outcome [6] | Potency [7] | Potency [8]

ClCCOCCOCCCl
inactive: Potency [2] | Potency [9] | Potency [3] | outcome [4] | Potency [5] | outcome [6] | Potency [7] | Potency [8]

Clc1ccc2c(c1)CCc1cccnc1C2=C1CCNCC1
active: Potency [2] 21.1 µM | Potency [8] 29.8 µM
inactive: Potency [3] | outcome [4] | Potency [5]

CCCCC/C=C\C/C=C\CCCCCCCC(=O)NC(C)c1ccccc1 (stereo not given)
inactive: Potency [1] | Potency [3] | outcome [4] | outcome [6] | Potency [7] | Potency [8]

O=C(Cl)c1cc(C(=O)Cl)cc(C(=O)Cl)c1
inactive: Potency [9] | Potency [3] | outcome [4] | Potency [5]

CCCCCCCCCCCCN1CCCCCC1=O
inactive: Potency [2] | Potency [3] | Potency [5] | outcome [6] | Potency [7]

O=C(O)C1(C(=O)Nc2ccc(Cl)cc2Cl)CC1
inactive: Potency [3] | outcome [4] | outcome [6] | Potency [7] | Potency [8]

CC(C)(O)c1ccc(CNC(=O)c2cccnc2Oc2ccc(F)cc2)cc1
inactive: Potency [1] | Potency [3] | Potency [5] | Potency [8]

CCCCCCc1ccc(-c2ccc(C#N)cc2)cc1
active: Potency [10] 21.3 µM
inactive: Potency [2] | Potency [3] | Potency [5] | Potency [8]

CN(C)CCN(Cc1ccccc1)c1ccccn1
inactive: Potency [3] | Potency [5] | outcome [6] | Potency [7]

C[C@H](CCC(=O)O)[C@H]1CC[C@H]2[C@@H]3CC[C@@H]4C[C@H](O)CC[C@]4(C)[C@H]3C[C@H](O)[C@]12C
inactive: Potency [3] | outcome [4] | outcome [6] | Potency [7] | Potency [8]
active: Potency [9] 54.6 µM

CCCCCCCC/C=C\CCCCCCCC(=O)OCC
inactive: Potency [10] | Potency [2] | Potency [3] | outcome [4] | Potency [7] | Potency [8]

CC(C)CC(=O)C1C(=O)c2ccccc2C1=O
inactive: Potency [1] | Potency [3] | outcome [4] | outcome [6] | Potency [8]

Brc1c2ccccc2cc2ccccc12
inactive: Potency [2] | Potency [3] | outcome [4] | Potency [8]

Cc1oc2c(NC(=O)c3c(Cl)cccc3Cl)cccc2c1C(C)(C)O
inactive: Potency [2] | Potency [3] | Potency [5] | outcome [6]

CCCCCCCCCc1ccc(OCCOCCO)cc1
active: Potency [10] 12.8 µM | Potency [3] 18.3 µM | Potency [8] 5.74 µM
inactive: Potency [5] | outcome [6] | Potency [7]

C=C(C)C(=O)OCC
inactive: Potency [2] | Potency [9] | Potency [3] | outcome [4] | outcome [6] | Potency [7] | Potency [8]

Cc1cccc(C)c1OCC(=O)N[C@@H](Cc1ccccc1)[C@@H](O)C[C@H](Cc1ccccc1)NC(=O)[C@H](C(C)C)N1CCCNC1=O
active: Potency [2] 29.8 µM | Potency [8] 29.8 µM
inactive: Potency [3]

CC1OC(=O)C(C)OC1=O (stereo not given)
inactive: Potency [2] | Potency [9] | Potency [3] | outcome [4] | Potency [5] | outcome [6] | Potency [7] | Potency [8]

C=CCOc1ccccc1OCC(O)CNC(C)C (stereo not given)
inactive: Potency [2] | Potency [9] | Potency [3] | outcome [4] | Potency [5] | outcome [6] | Potency [7] | Potency [8]

Clc1ccc(Cn2c(CN3CCCC3)nc3ccccc32)cc1
inactive: Potency [3] | outcome [4] | Potency [5] | outcome [6]
active: Potency [2] 6.68 µM | Potency [9] 7.5 µM

CC(=O)NO
inactive: Potency [9] | Potency [3] | outcome [4] | Potency [5] | outcome [6] | Potency [7] | Potency [8]

C=CC(=O)OCCOCCOCCOCCOC(=O)C=C
active: Potency [8] 54 µM
inactive: Potency [1] | outcome [4] | Potency [5] | outcome [6] | Potency [7]

OC(CN1CCC(Cc2ccc(F)cc2)CC1)c1ccc(Cl)cc1 (stereo not given)
inactive: Potency [2] | Potency [9] | Potency [3] | outcome [4] | outcome [6] | Potency [7]
active: Potency [8] 29.8 µM

CN(C)c1ccc(/C=C/c2ccc([N+](=O)[O-])cc2)cc1
inactive: activity change, negative = inhibition [10] -17.2% [at 8.39 µM] | activity change, negative = cytotoxicity [2] -5% [at 8.39 µM] | activity change, negative = cytotoxicity [9] -0.149% [at 8.39 µM] | viability change, negative = cytotoxic [3] -3.22% [at 6.97 µM] | activity change, negative = cytotoxicity [4] 8.79% [at 6.97 µM] | activation [5] -9.78% [at 6.97 µM] | activity, negative = inhibition [6] -0.61% [at 4.65 µM] | activation [7] 0.993% [at 5.23 µM] | activity change, negative = cytotoxicity [8] -0.583% [at 8.39 µM]

CC(=O)c1ccc2c(c1)N(CCCN1CCC(CCO)CC1)c1ccccc1S2
inactive: Potency [1] | Potency [3] | outcome [4]
active: Potency [8] 26.6 µM

C[C@@H]1C[C@H]2[C@@H]3CCC4=CC(=O)C=C[C@]4(C)[C@@]3(F)[C@@H](O)C[C@]2(C)[C@@]1(O)C(=O)COC(=O)c1ccncc1
inactive: Potency [2] | Potency [9] | Potency [3] | outcome [4] | Potency [5] | Potency [8]

OCCN1CCN(CCCN2c3ccccc3C=Cc3ccccc32)CC1
active: Potency [8] 23.7 µM
inactive: Potency [2] | Potency [3]

CC1=CCCC(C)(C)C12CCC(C)O2 (stereo not given)
inactive: Potency [2] | Potency [9] | Potency [3] | outcome [4] | Potency [5] | outcome [6] | Potency [8]

COc1ccc(S(=O)(=O)N2C(=O)[C@@](c3ccccc3OC)(N3C[C@H](O)C[C@H]3C(=O)N(C)C)c3cc(Cl)ccc32)c(OC)c1
inactive: Potency [3] | outcome [6]
active: Potency [10] 54.5 µM | Potency [8] 54.5 µM

O=C(O)c1nc(Cl)c(Cl)c(Cl)c1Cl
inactive: Potency [2] | Potency [9] | Potency [3] | outcome [6] | Potency [7] | Potency [8]

CCN(CC)c1ccc2c(-c3ccccc3C(=O)O)c3ccc(=[N+](CC)CC)cc-3oc2c1
inactive: Potency [10] | Potency [2] | Potency [3] | Potency [5] | outcome [6]
active: Potency [7] 34.7 µM | Potency [8] 4.86 µM

CCC(C)O (stereo not given)
inactive: Potency [10] | Potency [2] | Potency [3] | outcome [4] | Potency [5] | Potency [7] | Potency [8]

C=CC(=O)OCCOCCOC(=O)C=C
active: Potency [8] 54.7 µM
inactive: Potency [7]

O=C(OCCCCCCOC(=O)c1ccccc1)c1ccccc1
inactive: Potency [1] | Potency [3] | Potency [5] | outcome [6] | Potency [7] | Potency [8]

COc1cc(C(=O)OCCCN2CCCN(CCCOC(=O)c3cc(OC)c(OC)c(OC)c3)CC2)cc(OC)c1OC
inactive: Potency [10] | Potency [2] | Potency [9] | Potency [3] | outcome [4] | Potency [5] | outcome [6] | Potency [7]

COC(=O)C1=C(C)NC(COC(N)=O)=C(C(=O)OC(C)C)C1c1cccc(Cl)c1Cl (stereo not given)
inactive: Potency [1] | Potency [3] | outcome [4] | Potency [8]

From PubChem BioAssay (Tox21)
